# Values joined by “and” are separate entries in the source; they are usually repeats but may differ in a detail not shown here. Identical values can stand only once. Records with an inconclusive call do not appear. Where a call stands in place of a potency, no number is given. The source holds several records for some structures; these can differ, active in one and inactive in another. Active and inactive are the calls of the source. Unless noted, calls come from the whole dose curve; as a rule, active = well fitted curve in the direction sought with a large enough effect; inconclusive = small, poorly fitted or top-dose-only effect, or another doubt; inactive = no such curve, though single readings can be large; an effect the other way counts as inactive or inconclusive.
# Legend:
# [1] = NCATS anti-infectives library activity on HEK293 viability as a counter-qHTS vs the C. elegans viability qHTS (AID 1745854); settings: HEK293 viability counter-screen; series mostly up to 41.8 µM;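 note: HEK293 cells exposed to compounds for 24 hr before the viability read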
# Procedure, shortened: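 Counter-screen for cytotoxicity: HEK293, 24 hr, 37C, compounds up to 41.7 uM final (a dilution series, 1:5). Readout CellTiter-Glo luminescence, 10 min RT. Digitonin control, 83.3 uM final.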
# [2] = biological target: Glutathione peroxidase 1 (Homo sapiens) (UniProt P07203); assay: Primary qHTS Assay for Inhibitors of Recombinant Selenoprotein Glutathione Peroxidase 1 (GPX1) (AID 1845191); settings: recombinant GPX1, GR-coupled NADPH fluorescence, 15 min; series mostly up to 48.8 µM; note: nearly all actives have a fitted effect of over 65% in size
# Procedure, shortened: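 GR-coupled readout: NADPH consumption tracked by fluorescence, ex 340/em 450 nm, at t=0 and after 15 min at RT. Final mix 10 nM GPX1, 1 mM GSH, 0.5 mM CHP, 0.5 mM NADPH, 100 nM GR, 0.01% BSA, following 30 min enzyme–compound preincubation.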
# [3] = biological target: Phospholipid hydroperoxide glutathione peroxidase GPX4 (Homo sapiens) (UniProt P36969); assay: Primary qHTS Assay for Inhibitors of Recombinant Selenoprotein Glutathione Peroxidase 4 (GPX4) (AID 1845192); settings: recombinant GPX4, GR-coupled NADPH fluorescence, 15 min; series mostly up to 50 µM; note: nearly all actives have a fitted effect of over 65% in size
# Procedure, shortened: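 Steps: GPX4 plus compound, 30 min RT; add GR/GSH/NADPH master mix; start with cumene hydroperoxide; read 340/450 nm fluorescence at 0 and 15 min. Finals were 200 nM GPX4, 1 mM GSH, 0.5 mM CHP, 0.5 mM NADPH, 100 nM GR.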
# [4] = biological target: Rap guanine nucleotide exchange factor 3 (Homo sapiens) (UniProt O95398); assay: Confirmatory qHTS for antagonist of cAMP-regulated guanine nucleotide exchange factor 3 (EPAC1) (AID 1645880); settings: EPAC1 Rap1B-BODIPY-GDP exchange, fluorescence; series mostly up to 115 µM; note: nearly all actives have a fitted effect of over 55% in size
# Procedure, shortened: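 Released BODIPY-GDP fluoresces less than Rap1-bound BODIPY-GDP; the signal is followed at 480/540 nm at 5-min intervals over 30 min, after 5 min at room temperature. Reactions contain 100 nM EPAC1, 250 nM RAP1B-BODIPY-GDP and 50 uM GDP; results are normalized to ATA and DMSO.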
# [5] = biological target: Rap guanine nucleotide exchange factor 3 (Homo sapiens) (UniProt O95398); assay: Confirmatory qHTS for agonist of cAMP-regulated guanine nucleotide exchange factor 3 (EPAC1) (AID 1645881); settings: EPAC1 Rap1B BODIPY-GDP exchange fluorescence, 100% = cAMP control response; series mostly up to 154 µM;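 note: EPAC1 catalysed release of BODIPY-GDP from Rap1B seen as fluorescence loss; nearly all actives have a fitted effect of over 75% in size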
# [6] = biological target: Rap guanine nucleotide exchange factor 4 (Homo sapiens) (UniProt Q8WZA2); assay: Confirmatory qHTS for agonist of cAMP-regulated guanine nucleotide exchange factor 4 (EPAC2) (AID 1645884); settings: EPAC2 GEF activity, Rap1B-BODIPY-GDP fluorescence; series mostly up to 154 µM;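 note: nucleotide exchange releases bodipy-GDP from Rap1 and this lowers its fluorescence; nearly all actives have a fitted effect of over 65% in size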
# [7] = biological target: Rap guanine nucleotide exchange factor 4 (Homo sapiens) (UniProt Q8WZA2); assay: Confirmatory qHTS for antagonist of cAMP-regulated guanine nucleotide exchange factor 4 (EPAC2) (AID 1645885); settings: EPAC2 Rap1B-BODIPY-GDP exchange fluorescence, biochemical; series mostly up to 114 µM; note: nearly all actives have a fitted effect of over 25% in size; note: potency is the fitted concentration of half-maximal effect
# [8] = biological target: Catechol O-methyltransferase (Homo sapiens) (UniProt P21964); assay: Confirmatory Screen for Target Class Profiling of Small Molecule Inhibitors of Methyltransferases (AID 1745852); settings: MTase-Glo luminescence, SAH detection, recombinant enzyme; measured here: COMT max response; stronger effect = lower value
# [9] = biological target: Guanidinoacetate N-methyltransferase (Homo sapiens) (UniProt Q14353); assay: as above; settings: MTase-Glo luminescence, SAH detection, recombinant enzyme; at 57.3 µM (top of the series)
# [10] = biological target: Nicotinamide N-methyltransferase (Homo sapiens) (UniProt P40261); assay: as above; settings: MTase-Glo luminescence, SAH detection, recombinant enzyme; measured here: NNMT max response; stronger effect = lower value
# [11] = biological target: Phenylethanolamine N-methyltransferase (Homo sapiens) (UniProt P11086); assay: as above; settings: MTase-Glo luminescence, SAH detection, recombinant enzyme; measured here: PNMT max response; stronger effect = lower value
# [12] = NCATS anti-infectives library activity on the primary C. elegans qHTS viability assay (AID 1745855; calls by dose curve; note: potency is the fitted concentration of half-maximal effect); settings: C. elegans worm area imaging, day 7; series mostly up to 83.3 µM
# Procedure, shortened: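 GFP read-out by 488 nm laser cytometry at day 0, 3 and 7, gated on object perimeter, area and peak intensity, scored viability of PE254-GFP-FLuc worms exposed to compound in S medium with bacterial capsules at 21 °C.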
# [13] = Viability counterscreen for antagonist of constitutive androstane receptor (CAR) against the NCATS DSHEA and TCM libraries (AID 1794837); settings: CAR reporter cell line viability counterscreen, qHTS; series mostly up to 40 µM;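 note: compound exposure lasted 24 h before viability reading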
# Procedure, shortened: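 HepG2-CYP2B6-hCAR cells, 2,500/well, were exposed 24 hr at 37C to substances together with 48 uM CITCO (final). Viability was read as CellTiter-Fluor fluorescence (Ex/Em 405/540 nm) after 1 hr.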
# [14] = Viability counterscreen for agonist of constitutive androstane receptor (CAR) against the NCATS DSHEA and TCM libraries (AID 1794838); settings: HepG2 cell viability counterscreen, CAR agonist assay, co-treated with 0.75 µM CAR antagonist; series mostly up to 40 µM;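 note: HepG2 cells with CYP2B6 reporter and hCAR plus 0.75 µM PK11195 antagonist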
# Procedure, shortened: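 HepG2-CYP2B6-hCAR cells (2,500/well) treated 24 h at 37C with compounds plus 0.75 uM PK11195; viability read by CellTiter-Fluor fluorescence, Ex/Em 405/540 nm.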
# [15] = biological target: Nuclear receptor subfamily 1 group I member 3 (Homo sapiens) (UniProt Q14994); assay: Primary qHTS for agonist of constitutive androstane receptor (CAR) against the NCATS DSHEA and TCM libraries (AID 1794839); settings: CAR agonist reporter cells, qHTS luminescence, CAR antagonist co-added at 0.75 µM; series mostly up to 40 µM;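 note: HepG2 cells expressing human CAR with a CYP2B6 reporter plus PK11195 antagonist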
# Procedure, shortened: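 HepG2-CYP2B6-hCAR cells, 2,500/well, attached 5 h, then dosed with 0.75 µM PK11195 (final) for 24 h at 37 °C. Luciferase luminescence read (ONE-Glo); CellTiter-Fluor viability (Ex/Em 405/540 nm) in same wells; CITCO positive control.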
# [16] = HepG2 viability counterscreen (readout 2: ATP content) against the NCATS DSHEA and TCM libraries (AID 1794840); settings: ATP content luminescence; series mostly up to 27.3 µM
# Procedure, shortened: (§1)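 HepG2 cells, 1,000/well, attached ~4 h, then exposed ~24 h at 37C to substances. Protease activity read by fluorescence of 25 uM GF-AFC (Ex/Em 380/510 nm) after 30 min; ATP then by CellTiter-Glo luminescence.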
# [17] = HepG2 viability counterscreen (readout 1: protease activity) against the NCATS DSHEA and TCM libraries (AID 1794841); settings: qHTS concentration series; series mostly up to 27.3 µM;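 note: cells exposed to compounds for about 24 h before the protease read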
# Procedure, shortened: as §1
# [18] = biological target: Rap guanine nucleotide exchange factor 3 (Homo sapiens) (UniProt O95398); assay: Counterscreen qHTS for agonist of cAMP-regulated guanine nucleotide exchange factor 3 (EPAC1) (AID 1645889); settings: EPAC1 Rap1B-BODIPY-GDP exchange, fluorescence; series mostly up to 154 µM; note: nearly all actives have a fitted effect of over 40% in size
# Procedure, shortened: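 Rap1B–BODIPY-GDP (250 nM) with 50 uM GDP; compounds pin-transferred to 9.74 nM–152 uM final (activator) or from 7.32 nM upwards (inhibitor). Fluorescence Ex/Em 480/540 nm read at 5 and 30 min, then after adding cAMP or buffer, at room temperature.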
# Sequence of Phospholipid hydroperoxide glutathione peroxidase GPX4 (Homo sapiens) (P36969 whole entry, looked up): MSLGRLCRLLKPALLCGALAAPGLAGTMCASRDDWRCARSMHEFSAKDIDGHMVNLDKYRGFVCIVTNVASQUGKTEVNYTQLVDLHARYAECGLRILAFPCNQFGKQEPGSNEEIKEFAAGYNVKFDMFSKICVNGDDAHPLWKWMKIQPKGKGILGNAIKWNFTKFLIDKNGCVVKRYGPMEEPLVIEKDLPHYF
# Sequence of Rap guanine nucleotide exchange factor 3 (Homo sapiens) (O95398 whole entry, looked up): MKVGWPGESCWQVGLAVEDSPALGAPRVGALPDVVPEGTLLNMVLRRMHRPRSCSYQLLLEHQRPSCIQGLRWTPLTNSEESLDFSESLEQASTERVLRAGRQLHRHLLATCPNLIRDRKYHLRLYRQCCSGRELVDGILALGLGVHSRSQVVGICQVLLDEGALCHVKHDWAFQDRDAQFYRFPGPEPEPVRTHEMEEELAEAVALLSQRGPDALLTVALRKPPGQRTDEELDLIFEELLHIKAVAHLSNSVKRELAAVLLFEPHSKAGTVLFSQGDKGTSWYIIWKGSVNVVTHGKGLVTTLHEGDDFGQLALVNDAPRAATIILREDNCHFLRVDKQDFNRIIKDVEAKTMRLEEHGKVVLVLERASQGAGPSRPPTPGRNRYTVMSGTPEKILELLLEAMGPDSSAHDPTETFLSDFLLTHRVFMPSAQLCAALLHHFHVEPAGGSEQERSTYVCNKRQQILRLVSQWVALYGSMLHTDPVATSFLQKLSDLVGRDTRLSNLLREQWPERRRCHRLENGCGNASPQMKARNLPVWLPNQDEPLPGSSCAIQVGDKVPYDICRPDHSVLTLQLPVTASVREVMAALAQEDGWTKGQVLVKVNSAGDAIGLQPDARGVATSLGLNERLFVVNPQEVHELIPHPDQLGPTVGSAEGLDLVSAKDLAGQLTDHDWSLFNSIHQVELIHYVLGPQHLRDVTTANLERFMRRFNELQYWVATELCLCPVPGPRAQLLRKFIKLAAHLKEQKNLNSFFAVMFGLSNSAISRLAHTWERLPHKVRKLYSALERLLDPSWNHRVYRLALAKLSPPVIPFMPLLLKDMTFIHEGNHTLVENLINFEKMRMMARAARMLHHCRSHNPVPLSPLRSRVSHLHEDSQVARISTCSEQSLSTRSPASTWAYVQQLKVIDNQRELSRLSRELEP
# Sequence of Rap guanine nucleotide exchange factor 4 (Homo sapiens) (Q8WZA2 whole entry, looked up): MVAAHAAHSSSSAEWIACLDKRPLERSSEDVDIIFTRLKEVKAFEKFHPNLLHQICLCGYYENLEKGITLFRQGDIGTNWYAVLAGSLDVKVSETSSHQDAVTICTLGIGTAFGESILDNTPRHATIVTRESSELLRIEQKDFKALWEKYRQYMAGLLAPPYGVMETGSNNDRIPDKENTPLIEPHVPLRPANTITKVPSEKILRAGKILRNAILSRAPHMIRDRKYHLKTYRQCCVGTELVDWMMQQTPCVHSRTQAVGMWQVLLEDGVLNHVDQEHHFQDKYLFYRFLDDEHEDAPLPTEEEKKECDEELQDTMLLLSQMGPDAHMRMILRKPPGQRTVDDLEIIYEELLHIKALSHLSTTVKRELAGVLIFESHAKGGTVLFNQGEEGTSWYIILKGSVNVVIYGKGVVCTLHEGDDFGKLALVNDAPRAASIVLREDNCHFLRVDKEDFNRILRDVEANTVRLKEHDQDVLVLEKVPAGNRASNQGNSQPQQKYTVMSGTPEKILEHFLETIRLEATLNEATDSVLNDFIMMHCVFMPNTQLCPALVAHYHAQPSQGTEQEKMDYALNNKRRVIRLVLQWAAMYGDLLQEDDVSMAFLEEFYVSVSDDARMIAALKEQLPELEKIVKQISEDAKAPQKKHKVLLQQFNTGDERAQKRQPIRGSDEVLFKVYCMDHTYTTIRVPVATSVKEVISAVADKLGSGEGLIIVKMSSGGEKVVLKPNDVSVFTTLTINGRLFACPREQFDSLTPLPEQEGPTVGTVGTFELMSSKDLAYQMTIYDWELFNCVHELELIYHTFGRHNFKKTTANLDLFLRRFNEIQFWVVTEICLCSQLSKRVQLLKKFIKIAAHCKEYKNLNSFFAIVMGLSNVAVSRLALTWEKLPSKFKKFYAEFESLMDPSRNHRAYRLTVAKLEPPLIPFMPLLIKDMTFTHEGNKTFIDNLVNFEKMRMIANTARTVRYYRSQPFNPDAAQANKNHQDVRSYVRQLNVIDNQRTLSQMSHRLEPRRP
# Sequence of Glutathione peroxidase 1 (Homo sapiens) (P07203 whole entry, looked up): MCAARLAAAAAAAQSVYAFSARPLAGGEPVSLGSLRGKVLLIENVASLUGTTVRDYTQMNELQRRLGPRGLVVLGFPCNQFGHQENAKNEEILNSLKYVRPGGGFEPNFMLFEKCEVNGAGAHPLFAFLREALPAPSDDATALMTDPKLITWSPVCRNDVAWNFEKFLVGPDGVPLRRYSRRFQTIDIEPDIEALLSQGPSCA
# Sequence of Phenylethanolamine N-methyltransferase (Homo sapiens) (P11086 whole entry, looked up): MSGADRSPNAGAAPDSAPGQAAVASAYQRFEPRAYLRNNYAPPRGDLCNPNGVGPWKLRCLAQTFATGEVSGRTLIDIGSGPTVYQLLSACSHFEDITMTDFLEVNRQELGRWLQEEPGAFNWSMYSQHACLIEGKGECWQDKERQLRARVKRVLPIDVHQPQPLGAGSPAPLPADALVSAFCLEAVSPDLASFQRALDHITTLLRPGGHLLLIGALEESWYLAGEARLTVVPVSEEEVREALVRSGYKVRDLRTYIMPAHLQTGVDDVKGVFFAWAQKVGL
# Sequence of Catechol O-methyltransferase (Homo sapiens) (P21964 whole entry, looked up): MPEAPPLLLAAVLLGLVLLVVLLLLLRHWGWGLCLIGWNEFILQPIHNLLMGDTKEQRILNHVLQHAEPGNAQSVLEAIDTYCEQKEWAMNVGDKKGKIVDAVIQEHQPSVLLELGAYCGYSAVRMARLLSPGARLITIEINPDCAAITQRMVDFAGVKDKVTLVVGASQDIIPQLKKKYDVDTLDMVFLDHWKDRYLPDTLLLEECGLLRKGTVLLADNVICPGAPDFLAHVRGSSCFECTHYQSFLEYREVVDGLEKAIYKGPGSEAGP
# Sequence of Nicotinamide N-methyltransferase (Homo sapiens) (P40261 whole entry, looked up): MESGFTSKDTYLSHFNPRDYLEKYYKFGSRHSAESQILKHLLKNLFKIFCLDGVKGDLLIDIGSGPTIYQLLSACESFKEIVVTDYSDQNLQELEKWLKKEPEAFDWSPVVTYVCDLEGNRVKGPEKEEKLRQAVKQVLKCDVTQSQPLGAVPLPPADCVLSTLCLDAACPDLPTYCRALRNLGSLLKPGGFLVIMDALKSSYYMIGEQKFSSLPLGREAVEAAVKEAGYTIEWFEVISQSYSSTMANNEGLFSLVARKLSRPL
# Sequence of Nuclear receptor subfamily 1 group I member 3 (Homo sapiens) (Q14994 whole entry, looked up): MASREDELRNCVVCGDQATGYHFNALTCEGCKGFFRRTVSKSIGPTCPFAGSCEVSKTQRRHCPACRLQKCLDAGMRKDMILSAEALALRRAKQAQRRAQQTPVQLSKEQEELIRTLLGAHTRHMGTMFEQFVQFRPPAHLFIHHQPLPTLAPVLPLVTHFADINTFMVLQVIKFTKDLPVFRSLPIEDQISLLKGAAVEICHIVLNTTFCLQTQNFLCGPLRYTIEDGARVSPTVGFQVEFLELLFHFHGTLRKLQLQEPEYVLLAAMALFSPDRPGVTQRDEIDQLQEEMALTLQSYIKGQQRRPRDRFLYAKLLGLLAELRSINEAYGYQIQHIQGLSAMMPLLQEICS
smiles,measurement,setting,value
CCCCc1nc(Cl)c(CO)n1Cc1ccc(-c2ccccc2-c2nn[nH]n2)cc1,Potency,[1],inactive
same,Potency,[2],inactive
same,Potency,[3],inactive
CC(=O)Oc1ccc(C(c2ccc(OC(C)=O)cc2)c2ccccn2)cc1,Potency,[4],inactive
same,outcome,[5],inactive
same,Potency,[6],inactive
same,Potency,[7],inactive and 44.1 µM (active)
same,Potency,[2],inactive
same,Potency,[3],inactive
CC(=O)Oc1ccc2c(c1)CC[C@@H]1[C@@H]2CC[C@]2(C)[C@@H](O)CC[C@@H]12,Potency,[4],inactive
same,outcome,[5],inactive
same,Potency,[6],inactive
same,Potency,[7],inactive
same,Potency,[2],inactive
same,Potency,[3],inactive
NC(=NCCCCCCN=C(N)/N=C(\N)Nc1ccc(Cl)cc1)/N=C(\N)Nc1ccc(Cl)cc1,activity,[8],-5.42%
same,"activity change, negative = inhibition",[9],0.888%
same,activity,[10],-51.5%
same,activity,[11],-67.4%
same,Potency,[12],11.5 µM (active)
same,Potency,[2],inactive
same,Potency,[3],inactive
NCCCC[C@H](N[C@@H](CCc1ccccc1)C(=O)O)C(=O)N1CCC[C@H]1C(=O)O,"activity change, negative = cytotoxicity",[1],-8.63% [at 8.35 µM] (inactive)
same,Potency,[2],inactive
CC(C)(C)CC(C)(C)c1ccc(OCCOCC[N+](C)(C)Cc2ccccc2)cc1,activity,[8],-13.4%
same,"activity change, negative = inhibition",[9],-8.7%
same,activity,[10],-59.7%
same,activity,[11],-7.81%
same,Potency,[2],inactive
same,Potency,[3],inactive
C=CCc1ccc(O)c(OC)c1,outcome,[13],inactive
same,outcome,[14],inactive
same,outcome,[15],inactive
same,outcome,[16],inactive
same,outcome,[17],inactive
same,Potency,[2],inactive
Oc1ccc(Cl)cc1Sc1cc(Cl)ccc1O,outcome,[5],inactive
same,Potency,[6],inactive
same,Potency,[7],31.2 µM (active)
same,"activity change, negative = inhibition",[7],-4.98% [at 12.7 µM] (inactive)
same,activation,[18],18.9% [at 30.8 µM] (inactive)
CC(C)(C)NC(=O)[C@@H]1CN(Cc2cccnc2)CCN1C[C@@H](O)C[C@@H](Cc1ccccc1)C(=O)N[C@H]1c2ccccc2C[C@H]1O,Potency,[1],inactive
same,Potency,[2],inactive
same,Potency,[3],inactive

# — PubChem BioAssay (NCATS)
